# Where “and” joins values, the source holds several entries; their conditions need not be identical. Equal values may be shown once. This is part of a sample that, as a whole, favours compounds with a hit. Of some 83,000 tested, about 20% had one in any assay.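 48-hour exposure, single concentration, 96-well plates; percent growth endpoint where 0 means no net growth. Active: below 10.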 More than one record can exist for a structure, and the calls need not agree. Calls of active or inactive are those of the source.
# System: HS 578T breast
# Test: NCI-60 one-dose screen, 48 h (100 = growth as untreated, 0 = no growth, -100 = all killed)
# Conditions: 1 µM
# Experimental: Growth inhibition of the HS 578T human tumor cell line is measured as a screen for anti-cancer activity. Cells are grown in 96 well plates and exposed to the test compound for 48 hours. Compounds are tested at a single concentration, which is 10^-5 M for most compounds. The reported endpoint is percent growth (GI% or GIPRCNT), where numbers from 0 - 100% represent growth inhibition, and numbers from -100% - 0 represent cell death. For example, a value of 40 represents 60% growth inhibition. A value of 0 means no net growth occurred over the course of the experiment. A value of -40 indicates 40% of cells at the beginning of the experiment died by the end of the experiment. A value of -100 means all cells are dead at the end of the experiment.
# NCI-60 Human Tumor Cell Lines Screen was performed using the standard one-dose NCI protocol, which is described in more detail at https://dtp.cancer.gov/discovery_development/nci-60/default.htm.
# Compounds with GIPRCNT values below 10 were considered active. Activity score was based on GIPRCNT using the following formula: […]
# Score is 0 for GIPRCNT values of 100 or above, 50 for GIPRCNT values of 0, and 100 for GIPRCNT values of -100.
row,SMILES,growth
1,CNC(=O)c1cc(Oc2ccc(CC(=O)Nc3cc(C(C)(C)C)nn3C)cc2)ccn1,81.4% (inactive)

# Same assay, conditions: 10 µM
row,SMILES,growth
1,Cc1[nH]c(-c2nc3ccccc3[nH]2)c(C)c1C(=O)NC(C)C1CCCCC1 (stereo not given),82.8% (inactive)
2,CNC(=O)c1cc(Oc2ccc(CC(=O)Nc3cc(C(C)(C)C)nn3C)cc2)ccn1,65.4% (inactive)

# Same assay, conditions: 10 µM unless noted
row,SMILES,growth
1,CCN(CC)CCc1nc(-c2ccccc2)no1,98% (inactive)
2,C=C1C(=O)O[C@H]2[C@H]1CC/C(COC(=O)NC1CCC(O)CC1)=C\CC[C@@]1(C)O[C@@H]21 (stereo not given in full),92% (inactive) and 87.6% (inactive)
3,CN(Cc1ccccc1)Cc1ccccc1,108% (inactive)
4,O=[N+]([O-])c1ccccc1/C=N\Nc1ccccc1,90.3% (inactive) and 118% (inactive)
5,CC1=CCC2CC1C2(C)C (stereo not given),81.8% (inactive)
6,O=[N+]([O-])c1ccc(N/N=C\c2cc(Br)ccc2O)nc1,39.1% (inactive) and 61.4% (inactive)
7,O=C(O)C1(C(=O)O)CCC1.[NH2-].[NH2-].[Pt+2],105% (inactive) and 112% (inactive)
8,CN(C)c1ccc(C(Cc2ccc3ccccc3n2)Cc2ccc3ccccc3n2)cc1,70% (inactive) and 93% (inactive)
9,O=S1(=O)CC(Br)C(Br)C1 (stereo not given),91.4% (inactive) and 89.7% (inactive)
10,CC(=O)c1ccccc1O,95.7% (inactive) and 109% (inactive) and 98.9% (inactive)
11,N/C(=N\N=C\c1ccc2c(c1)OCO2)N/N=C\c1ccc2c(c1)OCO2,115% (inactive) and 92.5% (inactive)
12,CN(C)c1ccc(/C=C(\C#N)c2ccccc2)cc1,28.3% (inactive) and 56.2% (inactive) and 28.9% (inactive)
13,CNc1ccc2nc3ccc(=[N+](C)C)cc-3sc2c1,-15% (active) and 20.2% (inactive)
14,Cc1nnc(NC/C=C/c2ccccc2)s1,122% (inactive) and 105% (inactive)
15,CNC(=O)c1cccnc1,107% (inactive)
16,CC(C)(O)Cn1cc(-c2ccc3nc(OC4CC4)ccc3c2)c2c(N)ncnc21,71.1% (inactive) and 31.9% (inactive)
17,CN1C(=O)C(N=Nc2ccc([N+](=O)[O-])cc2)SC1=S (stereo not given),72.6% (inactive) and 71% (inactive)
18,O=C(/C=C\c1ccnc2ccccc12)c1ccc([N+](=O)[O-])cc1,107% (inactive) and 88.6% (inactive)

row,SMILES,growth
1,CCCCCCCCCCCCCCCCOc1ccc(C)cc1,110% (inactive)
2,Cc1ccc(NCSc2ccc(Cl)cc2)cc1,93.7% (inactive) and 102% (inactive)
3,Oc1c(CN2CCCCC2)ccc2cccnc12,89.5% (inactive) and 89.1% (inactive)
4,Nc1cc(-c2cccc(OC(F)(F)F)c2)nc2ccc(N3CCCC3)cc12,-0.422% (active) and 13.7% (inactive) and 27.5% (inactive)
5,O=C(Oc1cccc(OC(=O)c2ccccc2)c1)c1ccccc1,78.4% (inactive) and 102% (inactive)
6,CN(C)c1ccc2nc3ccc(=[N+](C)C)cc-3sc2c1,49.8% (inactive) and 111% (inactive)
7,O=C1c2ccccc2C(=O)c2c(NCCNCCO)ccc(NCCNCCO)c21,-20.7% (active) and -14.7% (active) and 30.7% (inactive)
8,O=C(Nc1ccc([N+](=O)[O-])cc1Cl)c1cc(Cl)ccc1O,-6.4% (active) and -20.7% (active)
9,CC(/C=N/N1C(=O)c2ccccc2C1=O)c1ccccc1 (stereo not given),119% (inactive)
10,NC(=S)NS(=O)(=O)c1ccc(N)cc1,101% (inactive)
11,CCN(CC)CCC(CNc1c2ccc([N+](=O)[O-])cc2nc2cc(OC)c(OC)cc12)c1ccccc1 (stereo not given),44.4% (inactive)
12,O=[N+]([O-])c1ccc(-n2[nH]nnc2=S)cc1,104% (inactive)
13,Cc1cc(O)c(C(C)C)cc1N,120% (inactive) and 99.7% (inactive)
14,CCC(=O)C(CC)c1cccc(OC)c1 (stereo not given),106% (inactive)
15,CO/N=C/C=C\C(=O)N/C=C/C[C@H]1/C=C/[C@H](O)/C=C\C=C\c2cccc(O)c2C(=O)O1,50.9% (inactive) and 57.1% (inactive)
16,C[N+](C)(C)CN1C(=O)c2ccccc2C1=O,103% (inactive)
17,NS(=O)(=O)c1cc2c(cc1Cl)NC(C(Cl)Cl)NS2(=O)=O (stereo not given),124% (inactive) and 128% (inactive)

# Same assay, conditions: 30 µM
row,SMILES,growth
1,CNC(=O)c1cc(Oc2ccc(CC(=O)Nc3cc(C(C)(C)C)nn3C)cc2)ccn1,83.5% (inactive)

# Same assay, conditions: 100 µM
row,SMILES,growth
1,Cc1[nH]c(-c2nc3ccccc3[nH]2)c(C)c1C(=O)NC(C)C1CCCCC1 (stereo not given),-39% (active)

# Source: PubChem BioAssay (NCI)
